Experimental data as given in PubChem BioAssay (EPA / NIEHS).
Records with an inconclusive call do not appear. The source made the active and inactive calls. Rule for the calls, unless noted: active = hit-call score of the fitted dose curve at least 0.9, where 1 is the maximum; inactive = score below 0.9.

Key:
[1] = STM_H9_NormalizedViability: Cytotoxicity Assessment at 120 hours in the Stemina devTOX quickPredict H9 human embryonic stem cell (hESC)-based Assay (AID 2283784; active = hit-call score of the fitted dose curve at least 0.9, where 1 is the maximum)
Summary of the method: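 Undifferentiated H9 hESCs kept pluripotent were exposed to compound, with media and chemical replaced every 24h. CellTiter-Fluor protease-substrate fluorescence was background-corrected and normalized per plate to the 0.1% DMSO vehicle; signal loss indicates reduced viability.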

[2] = CCTE_Shafer_MEA_acute_spike_number: CCTE's Neural Acute Assay for Total Number of Spikes, Shafer Lab (AID 2284008)
Summary of the method: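 Read-out is the total spike count over 40 min, expressed as percent change from each well's own pre-treatment baseline and fitted in the loss direction against DMSO. Rat cortical neurons were exposed at 0.03-40 uM on DIV 13 or 15.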

[3] = CCTE_Shafer_MEA_acute_firing_rate_mean: CCTE's Neural Acute Assay for Mean Firing Rate, Shafer Lab (AID 2284009);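 note: analyzed for loss of signal so actives lower firing rate relative to DMSO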
Summary of the method: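 Rat primary cortical neurons on 48-well MEA plates, dosed at 0.03-40 uM on DIV 13 or 15; 40 min spontaneous activity recorded at 37 C before and after compound. Spike rate per electrode averaged per well, expressed as percent change from baseline.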

[4] = CCTE_Harrill_HTTr_Viability_MCF7: CCTE's 6-hour Cell Viability Assessment for the High-Throughput Transcriptomics (HTTr) Platform, in MCF-7 cells cultured in DMEM + 10% fetal bovine serum, Harrill Lab (AID 2284010)
Summary of the method: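 Membrane integrity was scored by high-content imaging of propidium iodide dye exclusion after a 6 h exposure across an eight-point dilution series. Data were fitted bidirectionally relative to DMSO as negative control and baseline.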

[5] = CCTE_Harrill_HTTr_Apoptosis_MCF7: CCTE's 6-hour Apoptosis Assessment for the High-Throughput Transcriptomics (HTTr) Platform, in MCF-7 cells cultured in DMEM + 10% fetal bovine serum, Harrill Lab (AID 2284011)
Summary of the method: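 MCF-7 (DMEM + 10% FBS), 384-well; 8-pt dilution series, 6 h chemical exposure; caspase-3/7 activation via CellEvent Caspase 3/7 Green, HCI; bidirectional fit vs DMSO.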

[6] = CCTE_Shafer_MEA_acute_burst_number: CCTE's Neural Acute Assay for Single-Electrode Bursts, Shafer Lab (AID 2284013)
Summary of the method: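 Primary rat cortical neurons on 16-electrode MEA wells, treated on DIV 13 or 15 with compound at 0.03-40 uM. Single-electrode burst count from 40-min recordings at 37 C before and after exposure; percent change from baseline per well, DMSO negative control.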

[7] = CCTE_Shafer_MEA_acute_burst_duration_mean: CCTE's Neural Acute Assay for Mean Burst Duration, Shafer Lab (AID 2284014);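 note: hits are decreases in mean burst duration relative to DMSO controls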
Summary of the method: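 Rat primary cortical neurons on 48-well MEA, treated at DIV 13 or 15 with 0.03-40 uM in at least 3 wells. Value is percent change in mean burst duration, comparing 40 min recordings at 37 C before and during exposure.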

[8] = CCTE_Shafer_MEA_acute_per_burst_spike_number_mean: CCTE's Neural Acute Assay for Average Number of Spikes Per Burst, Shafer Lab (AID 2284015);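 note: hits are decreases in mean spikes per burst versus baseline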
Summary of the method: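 Percent change in mean spikes per single-electrode burst is compared between a 40 min baseline and a 40 min recording with compound (0.03-40 uM). Cultures were rat cortical neurons on MEA plates at DIV 13 or 15, recorded at 37 C, with DMSO as the negative control.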

[9] = CCTE_Shafer_MEA_acute_interburst_interval_mean: CCTE's Neural Acute Assay for Mean Interburst Interval, Shafer Lab (AID 2284016);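 note: percent change of mean interburst interval versus each well's own pre-dose baseline; curves fitted for decrease in interburst interval relative to DMSO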
Summary of the method: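 Percent change in mean single-electrode interburst interval was calculated per well from 40 min recordings before and after compound (0.03-40 uM). Recordings were made at 37 C on rat cortical cultures at DIV 13 or 15, with spikes detected at 8x rms threshold.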

[10] = CCTE_Shafer_MEA_acute_burst_percentage_mean: CCTE's Neural Acute Assay for Percentage of Spikes in a Burst, Shafer Lab (AID 2284017)
Summary of the method: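 Well-level mean burst percentage from a 40-min recording after compound (0.03-40 uM) expressed as percent change from a 40-min baseline at 37C. Cultures: primary rat cortical neurons on MEA, dosed on DIV 13 or 15; fitted downward relative to DMSO.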

[11] = CCTE_Shafer_MEA_acute_burst_percentage_std: CCTE's Neural Acute Assay for Standard Deviation of Burst Percentage, Shafer Lab (AID 2284018);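 note: fitted in the negative direction so actives lower burst percentage SD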
Summary of the method: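 Rat primary cortical neurons on 48-well MEAs, DIV 13 or 15, 37 C. 40-min baseline then 40-min recording with compound (0.03-40 uM); well-level SD of per-electrode burst spike percentage, expressed as percent change from baseline.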

[12] = CCTE_Shafer_MEA_acute_per_network_burst_spike_number_mean: CCTE's Neural Acute Assay for Average Number of Spikes in a Network Burst, Shafer Lab (AID 2284019)
Summary of the method: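 Rat primary cortical neurons on 48-well MEA at DIV 13 or 15, 37 C; compounds 0.03-40 uM, at least three wells each. 40-min baseline then 40-min exposure recording; percent change in mean spikes per network burst.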

[13] = CCTE_Shafer_MEA_acute_per_network_burst_spike_number_std: CCTE's Neural Acute Assay for Standard Deviation of Number of Spikes in a Network Burst, Shafer Lab (AID 2284020);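 note: fitted for decrease in spike-number SD versus DMSO so actives lower it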
Summary of the method: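 Rat primary cortical neurons on 48-well MEA (16 electrodes/well), treated DIV 13 or 15 at 0.03-40 uM, ≥3 wells per compound. 40 min recordings at 37 C before and after dosing; value is percent change in network-burst spike-number SD, negative direction vs DMSO.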

[14] = CCTE_Shafer_MEA_acute_per_network_burst_electrodes_number_mean: CCTE's Neural Acute Assay for Mean Number of Electrodes in a Network Burst, Shafer Lab (AID 2284021);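 note: curves fitted for decreases only so hits reduce electrodes per burst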
Summary of the method: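 Primary rat cortical networks, mwMEA, 37 C. 20 min stabilization, 40 min baseline, compound 0.03-40 uM, 40 min re-record. Wells need >=10 active electrodes; percent change per well, negative fitting direction.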

[15] = CCTE_Shafer_MEA_acute_network_burst_percentage: CCTE's Neural Acute Assay for Percentage of Network Bursts, Shafer Lab (AID 2284022);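 note: curves fitted for loss so actives lower network burst percentage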
Summary of the method: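 Readout is the fraction of spikes falling in network bursts, expressed as per-well percent change from a 40-min pre-exposure baseline. Primary rat cortical neurons on MEA were exposed to 0.03-40 uM compound on DIV 13 or 15 and recorded for 40 min at 37 C.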

[16] = CCTE_Shafer_MEA_acute_cross_correlation_HWHM: CCTE's Neural Acute Assay for Cross Correlation at Half Width at Half Maximum, Shafer Lab (AID 2284026);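 note: spontaneous network firing of rat primary cortical neurons on multiwell microelectrode arrays; percent change per well from pre-dose baseline in spike cross-correlogram half width; hits are a decrease in cross-correlogram half width relative to DMSO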
Summary of the method: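 Rat cortical neuron cultures on microelectrode arrays were equilibrated 20 min at 37 C, recorded 40 min at baseline, then 40 min after compound addition (0.03-40 uM, ≥3 wells). Spikes were detected at 8x rms noise after 300-5000 Hz band-pass filtering.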

[17] = CCTE_Shafer_MEA_acute_synchrony_index: CCTE's Neural Acute Assay for Synchrony, Shafer Lab (AID 2284027);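 note: network synchrony index of spontaneous spiking in primary rat cortical neurons on MEAs; fitted for loss of signal so actives lower synchrony relative to DMSO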
Summary of the method: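 Primary rat cortical neurons on 16-electrode MEA wells were recorded 40 min at baseline (DIV 13 or 15) and 40 min after compound (0.03-40 uM) at 37 C. Synchrony index (0-1) expressed as percent change from baseline, versus DMSO.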

[18] = CCTE_Shafer_MEA_acute_AB: CCTE's Alamar Blue Assay for Cytotoxicity in the Neural Acute Assay, Shafer Lab (AID 2284069; active = hit-call score of the fitted dose curve at least 0.9, where 1 is the maximum;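 note: active compounds lower the viability signal compared with DMSO wells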)
Summary of the method: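 Resazurin reduction (CellTiter Blue, 1:6 in fresh medium) read at ex 544/em 590 nm marks viability loss relative to DMSO. Cells: primary rat cortical neuron networks on microelectrode arrays, treated after baseline recording at 13 or 15 days in vitro.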

IYD (gene 389434) = assay: CCTE_GLTED_hIYD: CCTE's human Iodotyrosine Deiodinase (xIYD) Inhibition Assay, Great Lakes Toxicology and Ecology Division (GLTED) Lab (AID 2284317; active = hit-call score of the fitted dose curve at least 0.9, where 1 is the maximum;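 note: cell-free human IYD enzyme made in baculovirus insect cells; iodide freed from monoiodotyrosine measured by cerium arsenite color change at 420 nm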)
Summary of the method: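 Human IYD expressed in a baculovirus-insect cell system was incubated 3 h with monoiodotyrosine and test chemical. Released iodide, separated on Dowex columns, was quantified by the Sandell-Kolthoff reaction at 420 nm; plates were normalized to MNT and DMSO/NaOH controls.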

Measured: AC50

c1cc[n+]2c(c1)-c1cccc[n+]1CC2
active: [1] 7.82 µM | IYD (gene 389434) 11.4 µM
inactive: all other assays above
